Each structure is given as a SMILES string. The panel holds about 79,000 compounds, 15% with a hit somewhere; the sample as a whole holds those more often. A number with no mark means an inactive call. The source made the active and inactive calls. Cut-off read from the data, not from the text of the source: active = growth inhibition above about 70%; inactive = the rest.

Test [1] is described as follows: NCI Yeast Anticancer Drug Screen. Data for the rad50 strain (AID 155).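 Note: 0% = growth of vehicle-only cultures of the same strain.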 To be noted: S. cerevisiae rad50 strain growth inhibition, active compounds read high. The gist of the method:
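A DNA repair-deficient yeast mutant serves as the test organism; compound-induced growth inhibition is calculated against vehicle-treated cells.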

A short description of test [2]: NCI Yeast Anticancer Drug Screen. Data for the mec2-1 strain (AID 157). To be noted: S. cerevisiae mec2-1 strain, active compounds read high. The gist of the method:
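Each compound was tested on mec2-1 yeast, a strain altered in DNA damage repair or cell cycle control. Growth inhibition is reported relative to vehicle.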

Test [3] is described as follows: NCI Yeast Anticancer Drug Screen. Data for the sgs1 mgt1 strain (AID 161).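 Note: 0% = growth of cultures given vehicle only.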 To be noted: S. cerevisiae sgs1 mgt1 strain, active compounds read high. The essentials: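 Read-out: growth inhibition vs vehicle controls. Cells: mutant yeast strain deficient in DNA damage repair.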
The nature of test [4]: NCI Yeast Anticancer Drug Screen. Data for the cln2 rad14 strain (AID 165).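 Note: 0% = growth equal to vehicle treated cultures.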 To be noted: S. cerevisiae cln2 rad14 strain, active compounds read high. The essentials: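 Test compounds were added to cln2 rad14 yeast cultures; inhibition of growth was then determined by comparison with vehicle treatment.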
The nature of test [5]: NCI Yeast Anticancer Drug Screen. Data for the bub3 strain (AID 167). To be noted: S. cerevisiae bub3 mutant strain, active compounds read high. The essentials: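 Inhibition values come from growth of compound-treated mutant yeast normalised to vehicle-treated controls.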
Test [6] can be described thus: NCI Yeast Anticancer Drug Screen. Data for the mlh1 rad18 strain (AID 175). To be noted: S. cerevisiae mlh1 rad18 strain growth inhibition, active compounds read high. The gist of the method: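 Inhibition values reflect reduced growth of mutant yeast versus vehicle-treated controls following compound exposure; the mutations affect DNA damage repair.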
[7] abbreviates: at 5.0 µM (retest, dose inferred, filed as 0.5).
[8] abbreviates: at 50.0 µM (retest, dose inferred, filed as 5.0).

For the compound `O=C1C(Br)=C(Br)C(=O)c2ccccc21`, the growth inhibition is 100% (active) in test [1] (setting [7]); 95% (active) in test [1] (setting [8]); 92.5% (active) in test [1] (at 50.0 µM); 100% (active) in test [2] (setting [7]); 96% (active) in test [2] (setting [8]); 94.2% (active) in test [2] (at 50.0 µM). Moreover, the growth inhibition in test [3] (setting [7]) was 100% (active); in test [3] (setting [8]), 95% (active); in test [3] (at 50.0 µM), 94.5% (active); in test [4] (setting [7]) it was 100% (active); in test [4] (setting [8]), 95% (active); in test [4] (at 50.0 µM), 90.9% (active). Also, the growth inhibition in test [5] (setting [7]) was 100% (active); in test [5] (setting [8]), 98% (active); in test [5] (at 50.0 µM), 96.7% (active); in test [6] (setting [7]), 99% (active); in test [6] (setting [8]) it was 91% (active); in test [6] (at 50.0 µM), 89.9% (active).
For the compound `CCOc1c(N=Nc2ccccc2Cl)c(-c2ccccc2)nn1C(=S)S`, the growth inhibition in test [1] (setting [7]) was -1%; in test [1] (setting [8]), 20%; in test [1] (at 50.0 µM) it was 52.7%; in test [2] (setting [7]) it was -4%; in test [2] (setting [8]), 24%; in test [2] (at 50.0 µM) it was 57.6%. Besides, the growth inhibition in test [3] (setting [7]) is -2%; in test [3] (setting [8]), -70%; in test [3] (at 50.0 µM), 28.8%; in test [4] (setting [7]), -7%; in test [4] (setting [8]), 27%; in test [4] (at 50.0 µM), 48.5%. The growth inhibition was 3% in test [5] (setting [7]); 64% in test [5] (setting [8]); 78.5% (active) in test [5] (at 50.0 µM); -2% in test [6] (setting [7]); 31% in test [6] (setting [8]); 42.9% in test [6] (at 50.0 µM).
For `CN(C)CCCc1ccc2oc3ccccc3c2c1`, the growth inhibition is 5% in test [1] (setting [7]); 65% in test [1] (setting [8]); 77.8% (active) in test [1] (at 50.0 µM); 4% in test [2] (setting [7]); 39% in test [2] (setting [8]); 40.7% in test [2] (at 50.0 µM). The growth inhibition is 6% in test [3] (setting [7]); 54% in test [3] (setting [8]); 48.6% in test [3] (at 50.0 µM); 15% in test [4] (setting [7]); 34% in test [4] (setting [8]); 27.1% in test [4] (at 50.0 µM). The growth inhibition in test [5] (setting [7]) was 14%; in test [5] (setting [8]), 77% (active); in test [5] (at 50.0 µM) it was 69%; in test [6] (setting [7]), 7%; in test [6] (setting [8]), 42%; in test [6] (at 50.0 µM), 48%.
Consider `CCNc1ccccc1C`, for which the growth inhibition in test [1] (setting [7]) is 3%; in test [1] (setting [8]) it was 91% (active); in test [1] (at 50.0 µM), 98.7% (active); in test [2] (setting [7]), -1%; in test [2] (setting [8]) it was 88% (active); in test [2] (at 50.0 µM), 98.2% (active). For the same compound, the growth inhibition is -2% in test [3] (setting [7]); 86% (active) in test [3] (setting [8]); 97% (active) in test [3] (at 50.0 µM); 2% in test [4] (setting [7]); 97% (active) in test [4] (setting [8]); 96.4% (active) in test [4] (at 50.0 µM). The growth inhibition is 7% in test [5] (setting [7]); 82% (active) in test [5] (setting [8]); 97.7% (active) in test [5] (at 50.0 µM); 3% in test [6] (setting [7]); 97% (active) in test [6] (setting [8]); 98.3% (active) in test [6] (at 50.0 µM).
With `Fc1ccc(C2SCc3nc4ccccc4n32)cc1Cl` (stereo not drawn), the growth inhibition in test [1] (setting [7]) was 32%; in test [1] (setting [8]), 78% (active); in test [1] (at 50.0 µM), 91.3% (active); in test [2] (setting [7]) it was 27%; in test [2] (setting [8]), 72% (active); in test [2] (at 50.0 µM), 93% (active). Moreover, the growth inhibition is 37% in test [3] (setting [7]); 90% (active) in test [3] (setting [8]); 94.3% (active) in test [3] (at 50.0 µM); 24% in test [4] (setting [7]); 69% in test [4] (setting [8]); 92.5% (active) in test [4] (at 50.0 µM). The growth inhibition in test [5] (setting [7]) is 33%; in test [5] (setting [8]), 88% (active); in test [5] (at 50.0 µM), 91.8% (active); in test [6] (setting [7]), 41%; in test [6] (setting [8]), 89% (active); in test [6] (at 50.0 µM), 92.1% (active).
`c1ccc2c(c1)OCC(CN1CCN(CC3COc4ccccc4O3)CC1)O2` (stereo not drawn): the growth inhibition in test [1] (setting [7]) was 41%; in test [1] (setting [8]), 57%; in test [1] (at 50.0 µM), 76.7% (active); in test [2] (setting [7]), 36%; in test [2] (setting [8]), 51%; in test [2] (at 50.0 µM) it was 67%. For the same compound, the growth inhibition in test [3] (setting [7]) was 47%; in test [3] (setting [8]) it was 55%; in test [3] (at 50.0 µM) it was 77.7% (active); in test [4] (setting [7]), 52%; in test [4] (setting [8]), 58%; in test [4] (at 50.0 µM), 84% (active). For the same compound, the values for the growth inhibition in test [5] (setting [7]), in test [5] (setting [8]) and in test [5] (at 50.0 µM) were 47%, 60% and 67.9%, respectively.
Turning to `COc1ccc(/C=N/NS(=O)(=O)c2ccc(C)cc2)cc1`, the growth inhibition in test [1] (setting [7]) was 13%; in test [1] (setting [8]), 83% (active); in test [1] (at 50.0 µM), 94.2% (active); in test [2] (setting [7]), -5%; in test [2] (setting [8]), 97% (active); in test [2] (at 50.0 µM), 67.9%. Besides, the growth inhibition in test [3] (setting [7]) was 6%; in test [3] (setting [8]) it was 98% (active); in test [3] (at 50.0 µM), 91.7% (active); in test [4] (setting [7]), 18%; in test [4] (setting [8]), 96% (active); in test [4] (at 50.0 µM), 45.4%. Also, the growth inhibition is 23% in test [5] (setting [7]), 94% (active) in test [5] (setting [8]) and 46.3% in test [5] (at 50.0 µM).
`COC1OC(CO)C(O)C(OC(=O)c2ccc([N+](=O)[O-])cc2)C1OS(=O)(=O)c1ccc(C)cc1` (stereo not drawn): the growth inhibition is 2% in test [1] (setting [7]); 0% in test [1] (setting [8]); 31.8% in test [1] (at 50.0 µM); -1% in test [2] (setting [7]); 7% in test [2] (setting [8]); -0.1% in test [2] (at 50.0 µM). The growth inhibition in test [3] (setting [7]) is -1%; in test [3] (setting [8]), 0%; in test [3] (at 50.0 µM), 18.7%; in test [4] (setting [7]) it was -1%; in test [4] (setting [8]), -1%; in test [4] (at 50.0 µM), -2.5%. Further, the growth inhibition was 2% in test [5] (setting [7]); -2% in test [5] (setting [8]); -0.2% in test [5] (at 50.0 µM); 27% in test [6] (setting [7]); 7% in test [6] (setting [8]); 10.6% in test [6] (at 50.0 µM).
Take `COc1cccc2c1OC(c1cccc3ccccc13)C([N+](=O)[O-])=C2` (stereo not drawn): the growth inhibition was 49% in test [1] (setting [7]); 75% (active) in test [1] (setting [8]); 62.3% in test [1] (at 50.0 µM); 32% in test [2] (setting [7]); 67% in test [2] (setting [8]); 62.1% in test [2] (at 50.0 µM). The growth inhibition in test [3] (setting [7]) is 39%; in test [3] (setting [8]), 70% (active); in test [3] (at 50.0 µM), 61.4%; in test [4] (setting [7]), 22%; in test [4] (setting [8]), 62%; in test [4] (at 50.0 µM), 47%. The results for the growth inhibition in test [5] (setting [7]), in test [5] (setting [8]) and in test [5] (at 50.0 µM) were 47%, 74% (active) and 54.8%, respectively.
Take `O=C(CCCl)Nc1ccc(CCC(=O)c2ccccc2NC(=O)CCCl)cc1`: the growth inhibition is -10% in test [1] (setting [7]); 23% in test [1] (setting [8]); 69.2% in test [1] (at 50.0 µM); -9% in test [2] (setting [7]); -4% in test [2] (setting [8]); 64.4% in test [2] (at 50.0 µM). Moreover, the growth inhibition in test [3] (setting [7]) is -7%; in test [3] (setting [8]), 59%; in test [3] (at 50.0 µM), 81.8% (active); in test [4] (setting [7]), -24%; in test [4] (setting [8]), -22%; in test [4] (at 50.0 µM), 27.9%. Moreover, the results for the growth inhibition in test [5] (setting [7]), in test [5] (setting [8]) and in test [5] (at 50.0 µM) were -8%, 19% and 10.8%, respectively.
For the compound `Cc1ccc(/C=C2\CCCC(CN(C)C)C2=O)cc1` (stereo not drawn), the growth inhibition is -12% in test [1] (setting [7]); 95% (active) in test [1] (setting [8]); 61.5% in test [1] (at 50.0 µM); -4% in test [2] (setting [7]); 99% (active) in test [2] (setting [8]); 62.5% in test [2] (at 50.0 µM). Besides, the growth inhibition in test [3] (setting [7]) is -16%; in test [3] (setting [8]) it was 96% (active); in test [3] (at 50.0 µM), 78.5% (active); in test [4] (setting [7]), 6%; in test [4] (setting [8]) it was 97% (active); in test [4] (at 50.0 µM), 41.4%. For the same compound, the growth inhibition is -31% in test [5] (setting [7]), 99% (active) in test [5] (setting [8]) and 49.3% in test [5] (at 50.0 µM).

For the origin of these results see PubChem BioAssay (NCI).
